Measured values from PubChem BioAssay (NCI).
This is part of a sample that, as a whole, favours compounds with a hit. Of some 79,000 tested, about 15% had one in any assay. Calls of active or inactive are those of the source. Cut-off read from the data, not from the text of the source: active = growth inhibition above about 70%; inactive = the rest.

Experiments:
[1] = NCI Yeast Anticancer Drug Screen. Data for the rad52 strain (AID 147);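 note: 0% = growth of vehicle-treated control cultures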; conditions: S. cerevisiae rad52 mutant growth inhibition, stronger effect = higher value
Procedure, shortened: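 Inhibition of yeast growth, referenced to vehicle controls, was the measured output for a strain with defective DNA damage repair.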

[2] = NCI Yeast Anticancer Drug Screen. Data for the wt1 strain (AID 149);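 note: 0% = growth of vehicle-treated wt1 cultures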; conditions: S. cerevisiae wt1 strain (SPY 50644) growth inhibition, stronger effect = higher value
Procedure, shortened: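 wt1 yeast, compound-treated; % growth inhibition vs vehicle control.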

[3] = NCI Yeast Anticancer Drug Screen. Data for the rad50EPP+ strain (AID 151);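 note: 0% = growth of vehicle-treated control cultures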; conditions: S. cerevisiae rad50 mutant strain, stronger effect = higher value
Procedure, shortened: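 Genetically defined yeast (rad50EPP+, DNA damage repair alteration) is grown with compound, and inhibition of growth is expressed relative to vehicle-treated controls.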

[4] = NCI Yeast Anticancer Drug Screen. Data for the mgt1 strain (AID 153); conditions: S. cerevisiae mgt1 mutant growth inhibition, stronger effect = higher value
Procedure, shortened: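 In the mgt1 strain, test compounds were added and growth inhibition was determined relative to vehicle-treated controls.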

[5] = NCI Yeast Anticancer Drug Screen. Data for the rad50 strain (AID 155);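 note: 0% = growth of vehicle-only cultures of the same strain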; conditions: S. cerevisiae rad50 strain growth inhibition, stronger effect = higher value
Procedure, shortened: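 Genetically altered yeast (DNA repair pathway); compound treatment; growth inhibition vs vehicle ctrl.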

[6] = NCI Yeast Anticancer Drug Screen. Data for the mec2-1 strain (AID 157); conditions: S. cerevisiae mec2-1 strain, stronger effect = higher value
Procedure, shortened: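 Each compound was tested on mec2-1 yeast, a strain altered in DNA damage repair or cell cycle control. Growth inhibition is reported relative to vehicle.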

[7] = NCI Yeast Anticancer Drug Screen. Data for the rad14 strain (AID 159);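 note: 0% = growth of vehicle-treated control cultures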; conditions: S. cerevisiae rad14 strain growth inhibition, stronger effect = higher value
Procedure, shortened: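 Test compounds were applied to a repair-deficient yeast strain. Its growth was then compared with that of cultures given vehicle alone, and inhibition was expressed relative to those controls.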

[8] = NCI Yeast Anticancer Drug Screen. Data for the sgs1 mgt1 strain (AID 161);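 note: 0% = growth of cultures given vehicle only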; conditions: S. cerevisiae sgs1 mgt1 strain, stronger effect = higher value
Procedure, shortened: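 Mutant yeast exposed to compound; growth scored against vehicle-only wells.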

[9] = NCI Yeast Anticancer Drug Screen. Data for the CLN2oe strain (AID 163);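 note: 0% = growth of vehicle-only control cultures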; conditions: S. cerevisiae CLN2oe strain, stronger effect = higher value
Procedure, shortened: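 First, the altered yeast strain was treated with each compound; second, its growth was measured; finally, inhibition was derived by comparison with vehicle controls.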

[10] = NCI Yeast Anticancer Drug Screen. Data for the cln2 rad14 strain (AID 165);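 note: 0% = growth equal to vehicle treated cultures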; conditions: S. cerevisiae cln2 rad14 strain, stronger effect = higher value
Procedure, shortened: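 Test compounds were added to cln2 rad14 yeast cultures; inhibition of growth was then determined by comparison with vehicle treatment.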

[11] = NCI Yeast Anticancer Drug Screen. Data for the bub3 strain (AID 167); conditions: S. cerevisiae bub3 mutant strain, stronger effect = higher value
Procedure, shortened: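 Yeast carrying a defined mutation is treated with each compound, and growth is compared with that of vehicle-exposed cells to give inhibition.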

[12] = NCI Yeast Anticancer Drug Screen. Data for the wt2 strain (AID 169);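 note: 0% = growth of vehicle-treated yeast cultures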; conditions: S. cerevisiae wt2 strain growth inhibition, stronger effect = higher value
Procedure, shortened: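 The panel's yeast strains carry defined changes in DNA repair or cell cycle genes. Each strain is grown with compound, and growth loss is scored relative to vehicle.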

[13] = NCI Yeast Anticancer Drug Screen. Data for the mlh1 strain (AID 171);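 note: 0% = growth of vehicle-treated control cultures of the same strain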; conditions: S. cerevisiae mlh1 strain growth inhibition, stronger effect = higher value
Procedure, shortened: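 Inhibition values reflect reduced yeast growth in the presence of compound, referenced to vehicle controls, using a strain chosen for its alteration in DNA repair or cell cycle control.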

[14] = NCI Yeast Anticancer Drug Screen. Data for the sgs1 strain (AID 173);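 note: 0% = growth of vehicle-only control cultures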; conditions: S. cerevisiae sgs1 mutant, stronger effect = higher value
Procedure, shortened: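 Vehicle-treated cultures served as reference for growth inhibition of a yeast strain altered in DNA damage repair or cell cycle control after compound exposure.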

[15] = NCI Yeast Anticancer Drug Screen. Data for the mlh1 rad18 strain (AID 175); conditions: S. cerevisiae mlh1 rad18 strain growth inhibition, stronger effect = higher value
Procedure, shortened: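 Inhibition values reflect reduced growth of mutant yeast versus vehicle-treated controls following compound exposure; the mutations affect DNA damage repair.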

[16] = NCI Yeast Anticancer Drug Screen. Data for the rad18 strain (AID 177); conditions: S. cerevisiae rad18 mutant growth inhibition, stronger effect = higher value
Procedure, shortened: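 Steps: expose repair-mutant yeast to compound; measure growth; express as inhibition relative to vehicle control.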

[17] = at 5.0 µM (retest, dose inferred, filed as 0.5)
[18] = at 50.0 µM (retest, dose inferred, filed as 5.0)

Measured: growth inhibition

CCOC(=O)Nc1ccc(C)c(NC(=O)OCC)c1
active: [5]; [18] 80% | [11]; [18] 76% | [15]; [18] 78% | [16]; at 100.0 µM 82%
inactive: [1]; at 1.2 µM 3% | [1]; at 3.7 µM 8% | [1]; at 11.0 µM 15% | [1]; at 33.0 µM 21% | [1]; at 100.0 µM 23% | [2]; at 1.2 µM 6% | [2]; at 3.7 µM 13% | [2]; at 11.0 µM 12% | [2]; at 33.0 µM 15% | [2]; at 100.0 µM 17% | [3]; at 1.2 µM 4% | [3]; at 3.7 µM 8% | [3]; at 11.0 µM 19% | [3]; at 33.0 µM 34% | [3]; at 100.0 µM 47% | [4]; at 1.2 µM 3% | [4]; at 3.7 µM 9% | [4]; at 11.0 µM 12% | [4]; at 33.0 µM 12% | [4]; at 100.0 µM 16% | [5]; at 1.2 µM 5% | [5]; at 3.7 µM 6% | [5]; [17] 22% | [5]; at 11.0 µM 16% | [5]; at 33.0 µM 19% | [5]; at 50.0 µM -1.75% | [5]; at 100.0 µM 26% | [6]; at 1.2 µM 4% | [6]; at 3.7 µM 8% | [6]; [17] -2% | [6]; at 11.0 µM 11% | [6]; at 33.0 µM 19% | [6]; [18] 14% | [6]; at 50.0 µM 6% | [6]; at 100.0 µM 20% | [7]; at 1.2 µM 3% | [7]; at 3.7 µM 7% | [7]; at 11.0 µM 10% | [7]; at 33.0 µM 15% | [7]; at 100.0 µM 21% | [8]; [17] 11% | [8]; [18] 57% | [8]; at 50.0 µM 4.65% | [9]; at 1.2 µM 9% | [9]; at 3.7 µM 13% | [9]; at 11.0 µM 23% | [9]; at 33.0 µM 23% | [9]; at 100.0 µM 23% | [10]; [17] 11% | [10]; [18] 23% | [10]; at 50.0 µM -38.4% | [11]; at 1.2 µM 2% | [11]; at 3.7 µM 8% | [11]; [17] 35% | [11]; at 11.0 µM 7% | [11]; at 33.0 µM 13% | [11]; at 50.0 µM 14.3% | [11]; at 100.0 µM 13% | [12]; at 1.2 µM 4% | [12]; at 3.7 µM 8% | [12]; at 11.0 µM 10% | [12]; at 33.0 µM 14% | [12]; at 100.0 µM 13% | [13]; at 1.2 µM 3% | [13]; at 3.7 µM 8% | [13]; at 11.0 µM 14% | [13]; at 33.0 µM 19% | [13]; at 100.0 µM 23% | [14]; at 1.2 µM 3% | [14]; at 3.7 µM 6% | [14]; at 11.0 µM 12% | [14]; at 33.0 µM 20% | [14]; at 100.0 µM 30% | [15]; [17] 34% | [15]; at 50.0 µM 8.35% | [16]; at 1.2 µM 8% | [16]; at 3.7 µM 14% | [16]; at 11.0 µM 30% | [16]; at 33.0 µM 61%

Nc1ccc(N=Nc2ccc(-c3ccc(O)cc3)cc2)c2ccc(S(=O)(=O)O)cc12
active: [3]; at 33.0 µM 79% | [3]; at 100.0 µM 78% | [5]; at 50.0 µM 82.9% | [16]; at 100.0 µM 72%
inactive: [1]; at 1.2 µM -3% | [1]; at 3.7 µM 2% | [1]; at 11.0 µM 17% | [1]; at 33.0 µM 39% | [1]; at 100.0 µM 54% | [2]; at 1.2 µM 0% | [2]; at 3.7 µM 1% | [2]; at 11.0 µM 6% | [2]; at 33.0 µM 10% | [2]; at 100.0 µM 15% | [3]; at 1.2 µM 7% | [3]; at 3.7 µM 25% | [3]; at 11.0 µM 67% | [4]; at 1.2 µM 1% | [4]; at 3.7 µM 0% | [4]; at 11.0 µM 3% | [4]; at 33.0 µM 6% | [4]; at 100.0 µM 12% | [5]; at 1.2 µM 1% | [5]; at 3.7 µM 1% | [5]; [17] 8% | [5]; at 11.0 µM 17% | [5]; at 33.0 µM 25% | [5]; [18] 57% | [5]; at 100.0 µM 43% | [6]; at 1.2 µM 2% | [6]; at 3.7 µM 3% | [6]; [17] 15% | [6]; at 11.0 µM 8% | [6]; at 33.0 µM 14% | [6]; [18] 10% | [6]; at 50.0 µM 34.9% | [6]; at 100.0 µM 23% | [7]; at 1.2 µM -1% | [7]; at 3.7 µM -1% | [7]; at 11.0 µM 4% | [7]; at 33.0 µM 11% | [7]; at 100.0 µM 30% | [8]; [17] 1% | [8]; [18] 15% | [8]; at 50.0 µM 19.1% | [9]; at 1.2 µM 1% | [9]; at 3.7 µM 2% | [9]; at 11.0 µM 0% | [9]; at 33.0 µM -1% | [9]; at 100.0 µM -3% | [10]; [17] 45% | [10]; [18] 13% | [10]; at 50.0 µM 47.1% | [11]; at 1.2 µM -1% | [11]; at 3.7 µM -4% | [11]; [17] 9% | [11]; at 11.0 µM -2% | [11]; at 33.0 µM 15% | [11]; [18] 12% | [11]; at 50.0 µM 38.4% | [11]; at 100.0 µM -9% | [12]; at 1.2 µM -1% | [12]; at 3.7 µM 2% | [12]; at 11.0 µM 5% | [12]; at 33.0 µM 16% | [12]; at 100.0 µM 21% | [13]; at 1.2 µM 3% | [13]; at 3.7 µM 3% | [13]; at 11.0 µM 6% | [13]; at 33.0 µM -19% | [13]; at 100.0 µM 18% | [14]; at 1.2 µM 2% | [14]; at 3.7 µM 8% | [14]; at 11.0 µM 20% | [14]; at 33.0 µM 37% | [14]; at 100.0 µM 40% | [15]; [17] 5% | [15]; [18] 43% | [15]; at 50.0 µM 55.1% | [16]; at 1.2 µM -4% | [16]; at 3.7 µM 11% | [16]; at 11.0 µM 48% | [16]; at 33.0 µM 69%
